Assays:
Assay in all cases: DAPPL (digital affinity profiling via proximity ligation, sequencing); 10 mM Tris-HCl pH 7.5, 50 mM NaCl, 1 mM DTT, 4% glycerol, room temperature, 30 min; GST-TFs on glutathione beads, 16-mer random dsDNA library, 0.1% formaldehyde crosslink after washing; high values mean tight binding
Conditions in all cases: protein: recombinant; tags: N-terminal GST; dsDNA, one strand shown
ERG = biological target: T1, ERG (Homo sapiens, UniProt P11308 1-479)
T1 sequence: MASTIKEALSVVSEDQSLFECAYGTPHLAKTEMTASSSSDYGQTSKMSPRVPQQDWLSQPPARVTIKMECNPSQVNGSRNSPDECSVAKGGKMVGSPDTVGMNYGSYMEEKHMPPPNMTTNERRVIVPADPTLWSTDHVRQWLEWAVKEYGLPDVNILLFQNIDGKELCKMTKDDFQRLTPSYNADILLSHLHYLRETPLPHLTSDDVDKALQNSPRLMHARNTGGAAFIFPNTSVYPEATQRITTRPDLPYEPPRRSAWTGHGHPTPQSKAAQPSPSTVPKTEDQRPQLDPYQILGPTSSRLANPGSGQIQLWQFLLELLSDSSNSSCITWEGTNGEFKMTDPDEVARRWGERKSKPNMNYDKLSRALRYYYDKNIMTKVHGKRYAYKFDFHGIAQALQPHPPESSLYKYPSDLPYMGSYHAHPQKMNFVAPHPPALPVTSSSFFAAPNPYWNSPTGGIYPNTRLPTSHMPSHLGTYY
Method in brief: (§1)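 GST fusions of human transcription factors were expressed in yeast and captured with glutathione beads. Once given DNA barcodes and pooled alongside a tag-only sample, they were incubated for 30 min at room temperature with 200 nmole of a random double-stranded 16-mer DNA library in Tris/NaCl/DTT/glycerol buffer, then washed, crosslinked (0.1% formaldehyde), proximity-ligated, PCR-amplified and sequenced on an Illumina NextSeq500. The binding signal of each hexamer is its read frequency for a factor divided by its frequency for the tag-only sample.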

SPIB = SPIB (Homo sapiens, UniProt Q01892 1-262)
SPIB, sequence (Q01892 whole entry): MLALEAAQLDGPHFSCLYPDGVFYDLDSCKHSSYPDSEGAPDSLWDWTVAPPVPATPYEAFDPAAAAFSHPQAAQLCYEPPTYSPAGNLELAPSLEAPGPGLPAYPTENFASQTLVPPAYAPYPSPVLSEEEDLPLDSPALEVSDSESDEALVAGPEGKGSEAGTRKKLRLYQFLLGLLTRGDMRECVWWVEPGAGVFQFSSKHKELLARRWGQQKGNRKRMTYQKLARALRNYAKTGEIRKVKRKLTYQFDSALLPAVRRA
Method in brief: as §1

ETV5 = ETV5 (Homo sapiens, UniProt P41161 1-510)
ETV5, sequence (P41161 whole entry): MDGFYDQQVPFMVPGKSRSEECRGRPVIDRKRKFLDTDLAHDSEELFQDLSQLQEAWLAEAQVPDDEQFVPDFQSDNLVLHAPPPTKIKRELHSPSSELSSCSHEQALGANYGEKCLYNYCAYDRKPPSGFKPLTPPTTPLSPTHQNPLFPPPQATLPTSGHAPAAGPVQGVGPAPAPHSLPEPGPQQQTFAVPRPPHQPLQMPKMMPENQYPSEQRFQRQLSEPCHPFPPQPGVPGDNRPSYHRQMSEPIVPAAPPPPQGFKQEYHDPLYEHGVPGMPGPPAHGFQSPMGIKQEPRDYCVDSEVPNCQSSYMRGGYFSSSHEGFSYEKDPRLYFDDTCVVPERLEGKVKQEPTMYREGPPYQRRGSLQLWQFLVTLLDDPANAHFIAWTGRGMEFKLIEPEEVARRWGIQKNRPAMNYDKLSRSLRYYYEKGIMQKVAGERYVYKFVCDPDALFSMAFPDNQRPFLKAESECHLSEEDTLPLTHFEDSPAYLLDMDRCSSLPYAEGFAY
Method in brief: as §1

ELK4 = biological target: T2, ELK4 (Homo sapiens, UniProt P28324-2 1-405)
T2 sequence: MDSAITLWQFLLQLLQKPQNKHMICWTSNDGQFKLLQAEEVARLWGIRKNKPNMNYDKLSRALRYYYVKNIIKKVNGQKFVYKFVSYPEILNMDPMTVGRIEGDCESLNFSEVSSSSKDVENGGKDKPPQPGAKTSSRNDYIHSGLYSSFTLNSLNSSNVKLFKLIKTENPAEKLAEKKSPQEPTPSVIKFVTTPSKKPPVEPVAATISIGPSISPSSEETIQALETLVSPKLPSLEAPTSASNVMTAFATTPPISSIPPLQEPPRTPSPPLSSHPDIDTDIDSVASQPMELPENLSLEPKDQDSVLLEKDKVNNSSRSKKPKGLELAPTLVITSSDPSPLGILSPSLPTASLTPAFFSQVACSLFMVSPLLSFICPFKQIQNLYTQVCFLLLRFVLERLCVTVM
Method in brief: as §1

ETV1 = ETV1 (Homo sapiens, UniProt P50549 1-477)
ETV1, sequence (P50549 whole entry): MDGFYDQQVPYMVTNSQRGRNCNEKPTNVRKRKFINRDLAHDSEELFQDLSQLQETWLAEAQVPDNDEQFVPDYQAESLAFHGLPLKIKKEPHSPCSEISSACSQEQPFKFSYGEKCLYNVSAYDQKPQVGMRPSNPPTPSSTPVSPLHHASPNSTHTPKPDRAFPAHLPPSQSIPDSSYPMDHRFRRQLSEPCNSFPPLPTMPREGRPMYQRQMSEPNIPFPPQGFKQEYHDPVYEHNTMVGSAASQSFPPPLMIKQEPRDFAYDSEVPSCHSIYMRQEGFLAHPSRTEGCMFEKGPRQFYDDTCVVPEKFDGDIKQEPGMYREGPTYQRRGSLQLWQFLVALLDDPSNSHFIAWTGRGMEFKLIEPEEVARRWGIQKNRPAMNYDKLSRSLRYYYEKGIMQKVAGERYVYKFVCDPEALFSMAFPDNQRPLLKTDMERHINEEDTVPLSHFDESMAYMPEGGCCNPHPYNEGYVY
Method in brief: as §1

ETS2 = biological target: T3, ETS2 (Homo sapiens, UniProt P15036 1-469)
T3 sequence: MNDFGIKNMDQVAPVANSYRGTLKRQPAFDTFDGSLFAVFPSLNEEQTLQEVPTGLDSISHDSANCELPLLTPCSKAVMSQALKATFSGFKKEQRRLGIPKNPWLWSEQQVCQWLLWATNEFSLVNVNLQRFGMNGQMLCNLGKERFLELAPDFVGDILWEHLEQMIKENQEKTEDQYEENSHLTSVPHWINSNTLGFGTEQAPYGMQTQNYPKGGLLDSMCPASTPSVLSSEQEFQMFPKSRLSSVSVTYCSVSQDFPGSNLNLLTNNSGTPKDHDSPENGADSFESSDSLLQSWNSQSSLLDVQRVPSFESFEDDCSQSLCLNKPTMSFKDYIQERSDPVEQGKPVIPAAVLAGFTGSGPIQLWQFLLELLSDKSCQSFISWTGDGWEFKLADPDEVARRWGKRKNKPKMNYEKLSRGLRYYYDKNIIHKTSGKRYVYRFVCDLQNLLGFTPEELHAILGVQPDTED
Method in brief: as §1

ETV7 = biological target: T4, ETV7 (Homo sapiens, UniProt Q9Y603 1-341)
T4 sequence: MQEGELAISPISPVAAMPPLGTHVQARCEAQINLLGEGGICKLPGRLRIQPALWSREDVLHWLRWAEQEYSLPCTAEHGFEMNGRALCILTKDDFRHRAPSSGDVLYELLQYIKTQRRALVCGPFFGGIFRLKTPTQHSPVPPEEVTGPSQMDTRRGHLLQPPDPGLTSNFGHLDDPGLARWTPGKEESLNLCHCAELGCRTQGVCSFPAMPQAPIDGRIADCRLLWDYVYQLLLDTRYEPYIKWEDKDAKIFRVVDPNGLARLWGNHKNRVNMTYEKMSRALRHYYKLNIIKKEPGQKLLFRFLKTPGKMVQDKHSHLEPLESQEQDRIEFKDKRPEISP
Method in brief: as §1

ETV3 = biological target: T5, ETV3 (Homo sapiens, UniProt P41162-2 1-143)
T5 sequence: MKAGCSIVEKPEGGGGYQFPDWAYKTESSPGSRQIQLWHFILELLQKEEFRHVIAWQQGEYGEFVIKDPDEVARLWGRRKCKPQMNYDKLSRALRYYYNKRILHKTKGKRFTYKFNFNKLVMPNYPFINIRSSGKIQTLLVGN
Method in brief: as §1

ETV6 = ETV6 (Homo sapiens, UniProt P41212 1-452)
ETV6, sequence (P41212 whole entry): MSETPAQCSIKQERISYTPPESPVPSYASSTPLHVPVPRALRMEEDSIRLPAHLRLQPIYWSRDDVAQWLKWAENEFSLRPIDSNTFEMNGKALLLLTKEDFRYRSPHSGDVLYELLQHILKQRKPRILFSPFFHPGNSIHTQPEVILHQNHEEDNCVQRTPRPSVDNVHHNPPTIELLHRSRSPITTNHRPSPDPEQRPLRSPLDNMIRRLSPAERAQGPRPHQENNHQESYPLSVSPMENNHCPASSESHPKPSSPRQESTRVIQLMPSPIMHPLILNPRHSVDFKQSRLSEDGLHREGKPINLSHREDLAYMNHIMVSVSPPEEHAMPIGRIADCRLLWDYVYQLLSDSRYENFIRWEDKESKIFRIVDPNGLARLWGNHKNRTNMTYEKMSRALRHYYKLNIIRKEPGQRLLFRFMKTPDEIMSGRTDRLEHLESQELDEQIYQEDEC
Method in brief: as §1

ELK1 = biological target: T6, ELK1 (Homo sapiens, UniProt P19419 1-428)
T6 sequence: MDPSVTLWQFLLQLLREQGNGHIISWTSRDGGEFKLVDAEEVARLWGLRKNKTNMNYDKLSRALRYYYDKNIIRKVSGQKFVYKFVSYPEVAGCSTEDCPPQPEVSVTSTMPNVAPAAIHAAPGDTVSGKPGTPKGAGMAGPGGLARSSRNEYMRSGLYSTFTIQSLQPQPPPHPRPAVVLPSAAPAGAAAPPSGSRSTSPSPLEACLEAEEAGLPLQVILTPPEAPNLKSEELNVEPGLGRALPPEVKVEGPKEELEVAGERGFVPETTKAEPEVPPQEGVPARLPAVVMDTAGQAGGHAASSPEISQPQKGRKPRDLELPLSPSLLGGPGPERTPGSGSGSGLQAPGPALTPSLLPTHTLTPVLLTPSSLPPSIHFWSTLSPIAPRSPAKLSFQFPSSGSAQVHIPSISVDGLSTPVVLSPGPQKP
Method in brief: as §1

GABPA = biological target: T7, GABPA (Homo sapiens, UniProt Q06546 1-454)
T7 sequence: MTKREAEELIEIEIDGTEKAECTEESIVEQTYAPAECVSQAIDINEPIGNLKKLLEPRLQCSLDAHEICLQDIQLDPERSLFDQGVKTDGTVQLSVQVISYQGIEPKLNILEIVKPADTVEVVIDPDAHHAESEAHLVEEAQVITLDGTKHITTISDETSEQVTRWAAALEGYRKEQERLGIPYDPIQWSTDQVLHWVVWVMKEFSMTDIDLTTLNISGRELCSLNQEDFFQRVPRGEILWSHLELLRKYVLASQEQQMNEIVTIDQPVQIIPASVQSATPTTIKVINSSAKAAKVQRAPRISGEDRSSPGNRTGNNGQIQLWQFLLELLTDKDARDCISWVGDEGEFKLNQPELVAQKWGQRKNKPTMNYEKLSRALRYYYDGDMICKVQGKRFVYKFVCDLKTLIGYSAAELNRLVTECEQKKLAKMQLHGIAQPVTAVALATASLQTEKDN
Method in brief: as §1

ELF1 = ELF1 (Homo sapiens, UniProt P32519 1-619)
ELF1, sequence (P32519 whole entry): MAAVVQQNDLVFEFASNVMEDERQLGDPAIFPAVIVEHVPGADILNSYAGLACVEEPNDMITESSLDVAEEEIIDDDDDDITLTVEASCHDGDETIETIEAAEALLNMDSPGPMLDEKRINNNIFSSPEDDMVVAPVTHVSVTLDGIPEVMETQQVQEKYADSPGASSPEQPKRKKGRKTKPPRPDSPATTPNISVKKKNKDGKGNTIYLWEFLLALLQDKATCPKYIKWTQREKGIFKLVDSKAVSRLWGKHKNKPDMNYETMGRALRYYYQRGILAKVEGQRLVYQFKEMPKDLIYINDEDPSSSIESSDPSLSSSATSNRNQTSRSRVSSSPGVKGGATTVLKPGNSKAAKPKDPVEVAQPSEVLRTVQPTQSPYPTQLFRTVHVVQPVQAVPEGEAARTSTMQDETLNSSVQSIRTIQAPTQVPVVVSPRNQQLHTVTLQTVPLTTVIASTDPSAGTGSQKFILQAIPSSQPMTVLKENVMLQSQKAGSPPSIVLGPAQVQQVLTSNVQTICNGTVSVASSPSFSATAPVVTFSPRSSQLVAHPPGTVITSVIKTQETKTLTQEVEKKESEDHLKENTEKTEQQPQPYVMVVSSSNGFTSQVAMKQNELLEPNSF
Method in brief: as §1

FEV = biological target: T8, FEV (Homo sapiens, UniProt Q99581 1-238)
T8 sequence: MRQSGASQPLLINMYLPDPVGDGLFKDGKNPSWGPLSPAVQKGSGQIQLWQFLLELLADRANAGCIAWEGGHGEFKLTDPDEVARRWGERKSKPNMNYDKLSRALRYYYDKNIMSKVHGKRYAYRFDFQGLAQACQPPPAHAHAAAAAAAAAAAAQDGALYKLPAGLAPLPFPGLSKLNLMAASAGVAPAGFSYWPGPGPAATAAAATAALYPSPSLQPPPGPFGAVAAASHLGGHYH
Method in brief: as §1

ELF4 = ELF4 (Homo sapiens, UniProt Q99607 1-663)
ELF4, sequence (Q99607 whole entry): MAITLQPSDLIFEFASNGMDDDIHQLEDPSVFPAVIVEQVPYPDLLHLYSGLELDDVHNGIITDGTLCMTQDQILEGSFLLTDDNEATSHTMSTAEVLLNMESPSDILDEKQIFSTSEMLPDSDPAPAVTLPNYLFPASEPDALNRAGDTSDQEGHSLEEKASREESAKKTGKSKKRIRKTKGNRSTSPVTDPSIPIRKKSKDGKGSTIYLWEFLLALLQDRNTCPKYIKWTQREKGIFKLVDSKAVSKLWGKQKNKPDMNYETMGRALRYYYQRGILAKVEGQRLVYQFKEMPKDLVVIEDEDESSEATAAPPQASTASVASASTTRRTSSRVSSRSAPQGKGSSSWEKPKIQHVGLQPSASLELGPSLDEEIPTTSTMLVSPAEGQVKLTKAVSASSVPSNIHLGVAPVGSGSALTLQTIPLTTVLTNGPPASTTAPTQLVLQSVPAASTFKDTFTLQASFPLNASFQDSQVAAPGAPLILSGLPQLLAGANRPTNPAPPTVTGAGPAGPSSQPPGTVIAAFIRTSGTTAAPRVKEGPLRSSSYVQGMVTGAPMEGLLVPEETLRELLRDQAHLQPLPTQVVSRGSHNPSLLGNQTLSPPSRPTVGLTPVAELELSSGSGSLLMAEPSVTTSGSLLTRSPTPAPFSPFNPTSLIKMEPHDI
Method in brief: as §1

ERF = biological target: T9, ERF (Homo sapiens, UniProt P50548 1-548)
T9 sequence: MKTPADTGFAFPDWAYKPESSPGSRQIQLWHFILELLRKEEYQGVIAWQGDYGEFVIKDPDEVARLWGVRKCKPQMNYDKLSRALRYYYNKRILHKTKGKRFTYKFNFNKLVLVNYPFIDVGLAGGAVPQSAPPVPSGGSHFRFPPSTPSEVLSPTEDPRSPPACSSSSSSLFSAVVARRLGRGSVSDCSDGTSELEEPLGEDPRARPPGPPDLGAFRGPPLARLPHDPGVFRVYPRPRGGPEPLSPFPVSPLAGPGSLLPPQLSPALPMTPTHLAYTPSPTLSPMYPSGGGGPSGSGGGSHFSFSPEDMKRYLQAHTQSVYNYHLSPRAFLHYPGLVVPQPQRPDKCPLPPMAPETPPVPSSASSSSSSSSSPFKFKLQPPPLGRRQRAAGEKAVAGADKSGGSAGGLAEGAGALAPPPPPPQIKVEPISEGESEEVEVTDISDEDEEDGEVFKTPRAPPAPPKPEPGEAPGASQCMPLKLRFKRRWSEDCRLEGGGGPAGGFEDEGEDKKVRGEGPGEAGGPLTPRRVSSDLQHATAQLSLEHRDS
Method in brief: as §1

ETV3L = biological target: T10, ETV3L (Homo sapiens, UniProt Q6ZN32 1-361)
T10 sequence: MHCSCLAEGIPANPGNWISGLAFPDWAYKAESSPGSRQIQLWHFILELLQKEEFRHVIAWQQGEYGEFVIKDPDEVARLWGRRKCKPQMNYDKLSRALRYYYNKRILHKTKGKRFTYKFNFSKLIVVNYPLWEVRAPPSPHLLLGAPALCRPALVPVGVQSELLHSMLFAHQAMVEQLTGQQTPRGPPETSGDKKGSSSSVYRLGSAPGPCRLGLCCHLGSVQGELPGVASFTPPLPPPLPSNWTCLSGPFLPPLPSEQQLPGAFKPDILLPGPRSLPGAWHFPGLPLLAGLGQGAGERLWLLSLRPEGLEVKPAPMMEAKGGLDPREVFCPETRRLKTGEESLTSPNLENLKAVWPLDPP
Method in brief: as §1

Row | Sequence | binding signal (ERG) | binding signal (SPIB) | binding signal (ETV5) | binding signal (ELK4) | binding signal (ETV1) | binding signal (ETS2) | binding signal (ETV7) | binding signal (ETV3) | binding signal (ETV6) | binding signal (ELK1) | binding signal (GABPA) | binding signal (ELF1) | binding signal (FEV) | binding signal (ELF4) | binding signal (ERF) | binding signal (ETV3L)
1 | TGGAAG | 1.05 fold enrichment (6-mer frequency, TF over GST control) | 1.11 fold enrichment (6-mer frequency, TF over GST control) | 1.03 fold enrichment (6-mer frequency, TF over GST control) | 1.06 fold enrichment (6-mer frequency, TF over GST control) | 1.02 fold enrichment (6-mer frequency, TF over GST control) | 1.01 fold enrichment (6-mer frequency, TF over GST control) | 1.13 fold enrichment (6-mer frequency, TF over GST control) | 1.07 fold enrichment (6-mer frequency, TF over GST control) | 1.19 fold enrichment (6-mer frequency, TF over GST control) | – | – | – | – | – | – | –
2 | GCAATC | 1.03 fold enrichment (6-mer frequency, TF over GST control) | 1.05 fold enrichment (6-mer frequency, TF over GST control) | 1.06 fold enrichment (6-mer frequency, TF over GST control) | 1.07 fold enrichment (6-mer frequency, TF over GST control) | 1.06 fold enrichment (6-mer frequency, TF over GST control) | 1.04 fold enrichment (6-mer frequency, TF over GST control) | – | 1.06 fold enrichment (6-mer frequency, TF over GST control) | 1.11 fold enrichment (6-mer frequency, TF over GST control) | 1.05 fold enrichment (6-mer frequency, TF over GST control) | 1.04 fold enrichment (6-mer frequency, TF over GST control) | 1.09 fold enrichment (6-mer frequency, TF over GST control) | 1.05 fold enrichment (6-mer frequency, TF over GST control) | 1.02 fold enrichment (6-mer frequency, TF over GST control) | 1.03 fold enrichment (6-mer frequency, TF over GST control) | 1.01 fold enrichment (6-mer frequency, TF over GST control)

— PMC7862700, “An all-to-all approach to the identification of sequence-specific readers for epigenetic DNA modifications on cytosine”
